Laboratory results reported in a collection of fitness landscapes (doi:10.1016/j.celrep.2020.107928).
Over roughly 81,000 sequences, “one-hybrid fitness for binding NBS DNA” has its median near -0.1; the highest 2% begin near 0.36. The list comes from a sample in which the highest values are over-represented; it also holds similar and randomly drawn sequences.

B1: Caulobacter ParB omega fusion; a variant is named by its letters at X, in order, B8GW30 (parent)
chain: MESVVVGEPGMSEGRRGLGRGLSALLGEVDAAPAQAPGEQLGGSREAPIEILQRNPDQPRRTFREEDLEDLSNSIREKGVLQPILVRPSPDTAGEYQIVAGERAWRAAQRAGLKTVPIMVRELDDLAVLEIGIIENVQRADLNVLEEALSYKVLMEKFERTQENIAQTIGKSXSHVANXMRLLXLPDEVQSYLVSGELTAXHARAIAAAADPVALAKQIIEGGLSVRETEALARKAPNLSAGKSKGGRPPRVKDTDTQALESDLSSVLGLDVSIDHRGSTGTLTITYATLEQLDDLCNRLTRGI

Variants of: B1
Test: one-hybrid fitness for binding NBS DNA (the Noc-binding site; scaled: cognate 1, non-cognate 0); higher = stronger binding
Conditions: with NBS DNA site
Procedure, shortened: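 Caulobacter ParB libraries with four specificity codons randomised were screened by bacterial one-hybrid selection in the E. coli USO strain, using a HIS3 reporter whose site lies 19 bp from the promoter. Selection ran for 48 hours at 37°C on M9 lacking histidine, with 0.1 mM IPTG and 5 mM 3-AT. Plasmids were Illumina-sequenced before and after selection, three replicate libraries were pooled, and variants with under 10 reads were dropped. Fitness is the log change in each variant's read ratio to wild type, rescaled against the cognate and non-cognate sites.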

Variant	one-hybrid fitness for binding NBS DNA
HGQT	≤ 0.2
APTM	≤ 0.2
HNIL	≤ 0.2
QTSD	≤ 0.2
QASR	0.482
QGSR	≤ 0.2
QPSR	0.44
QPSP	≤ 0.2
QASH	≤ 0.2
QTSH	0.321
QPSH	≤ 0.2
QTSR	0.786
QASP	≤ 0.2
QWSR	0.229
QCSR	0.614
RVGY	≤ 0.2
YYRE	≤ 0.2
EWTK	≤ 0.2
SFAV	≤ 0.2
RSFI	≤ 0.2
ETCC	≤ 0.2
HGGG	≤ 0.2
QTAK	≤ 0.2
QMSN	≤ 0.2
QMSR	0.557
QMSD	≤ 0.2

Variant	one-hybrid fitness for binding NBS DNA
KFFY	≤ 0.2
TGSL	≤ 0.2
HQMR	≤ 0.2
YVSG	≤ 0.2
IRIE	≤ 0.2
RRTQ	0.243
RPTT	≤ 0.2
RCTT	0.518
RTTT	0.543
RRTT	0.716
RTTD	≤ 0.2
RHTH	≤ 0.2
RHTT	0.427
RFTT	0.269
RRTG	0.331
RHTD	≤ 0.2
RTTN	≤ 0.2
QQII	≤ 0.2
KSMI	≤ 0.2
KVWM	≤ 0.2
KATR	≤ 0.2
ALTC	≤ 0.2
AHCL	≤ 0.2
HGAA	≤ 0.2
HRGN	≤ 0.2
REMS	≤ 0.2

Variant	one-hybrid fitness for binding NBS DNA
CAHR	≤ 0.2
LWHP	≤ 0.2
QELW	≤ 0.2
YGQC	≤ 0.2
WRES	≤ 0.2
YVSL	≤ 0.2
HMQS	≤ 0.2
LYTW	≤ 0.2
RMTT	0.434
RLTD	≤ 0.2
RMTK	≤ 0.2
RETT	≤ 0.2
RGTT	≤ 0.2
RLTN	≤ 0.2
RSTT	0.426
RKTT	0.666
RKTC	0.275
RMTL	≤ 0.2
RKTP	≤ 0.2
RLTT	0.454
DHNC	≤ 0.2
YATH	≤ 0.2
QISK	≤ 0.2
CLVT	≤ 0.2
DRWC	≤ 0.2
